# About 5,800 (1.8%) of roughly 330,000 compounds were called active. The sample as a whole holds a higher share of actives than the screen did. Unmarked numbers belong to inactive results. Cut-off read from the data, not from the text of the source: active = inhibition mostly above about 38% (no sharp cut-off); inactive = mostly below about 40%.
# Biological target: Orexin/Hypocretin receptor type 1 (Homo sapiens) (UniProt O43613)
# Assay: antagonists of human orexin 1 receptor (OX1R) (AID 485270);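 note: 0% = agonist challenge alone and 100% = reference antagonist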
# Conditions: OX1R-expressing cells, FRET antagonist read-out; at 6.6 µM; stronger effect = higher value
# Chain of Orexin/Hypocretin receptor type 1 (Homo sapiens) (O43613 whole entry, looked up): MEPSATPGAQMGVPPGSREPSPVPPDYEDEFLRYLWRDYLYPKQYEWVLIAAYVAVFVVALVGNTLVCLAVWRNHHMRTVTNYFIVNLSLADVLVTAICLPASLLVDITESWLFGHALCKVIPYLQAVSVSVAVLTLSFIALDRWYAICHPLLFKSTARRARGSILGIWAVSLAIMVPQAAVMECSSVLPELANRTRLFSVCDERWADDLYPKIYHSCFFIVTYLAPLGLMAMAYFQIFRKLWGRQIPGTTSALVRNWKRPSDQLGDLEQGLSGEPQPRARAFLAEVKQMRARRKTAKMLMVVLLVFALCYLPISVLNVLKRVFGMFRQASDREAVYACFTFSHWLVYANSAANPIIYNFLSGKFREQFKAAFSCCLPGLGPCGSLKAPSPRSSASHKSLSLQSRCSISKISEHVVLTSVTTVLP
row,Structure (SMILES),inhibition
1,CC1(C(=O)N/N=C/c2cc3c(cc2Br)OCO3)CC1(Br)Br (stereo not drawn),26.7%
2,CCCCN(C)CCCNC(=O)c1cc(-c2cccs2)nc2ccccc12,13.3%
3,CCOC(=O)c1cccc(NC(=O)CN(c2ccc(C)cc2)S(=O)(=O)c2c(C)noc2C)c1,68.3%
4,COC(=O)c1ccc(NC(=O)Nc2ccc(C)cc2)cc1,15.3%
5,CSc1ncccc1C(=O)NCC(c1ccco1)N1CCCCC1 (stereo not drawn),1.61%
6,Cc1cc(-c2ccc(C)c(S(=O)(=O)NC(C)Cc3ccco3)c2)on1 (stereo not drawn),46% (active)
7,Cc1cccc(NC(=O)Nc2cccc(Oc3c(F)c(F)c(F)c(F)c3F)c2)c1,45.9% (active)
8,CCOC(=O)C1=CN(Cc2ccc(Br)cc2)S(=O)(=O)N(C)C1C (stereo not drawn),6.18%
9,Cc1ccc(NC(=O)c2ccc(Cl)nc2)cc1S(=O)(=O)N1CCOCC1,5.02%
10,COc1ccc(Br)cc1CN(C)C(=O)C1CC(=O)N(C2CCCC2)C1 (stereo not drawn),8.23%
11,COc1ccc(C(CNC(=O)c2cccc(S(=O)(=O)Nc3ccccc3Cl)c2)N2CCOCC2)cc1 (stereo not drawn),34.6% (active)
12,O=C(NCCCCCCNC(=O)NCc1ccco1)NCc1ccco1,10.8%
13,C[C@H](CO)N1C[C@H](C)[C@@H](CN(C)S(=O)(=O)c2ccc(F)cc2)Oc2ccc(NC(=O)CCC(F)(F)F)cc2C1=O,9.27%
14,O=C(COC(=O)CSc1ccccc1)Nc1ccc(F)cc1F,13.6%
15,O=C(NCCCN1CCOCC1)c1ccc([N+](=O)[O-])cc1[N+](=O)[O-],70.3% (active)
16,N#Cc1c(NC(=O)CCCN2C(=O)c3ccccc3C2=O)oc(-c2ccccc2)c1-c1ccccc1,48.7% (active)
17,Cc1cccc(N2O[C@H]3C=CC2CCCC3)n1,3.41%
18,c1ccc2sc(NN=C3CCCC3)nc2c1,3.98%
19,COc1ccc([N+](=O)[O-])cc1NC(=O)CCc1ccccc1,28.9%
20,CCC(C)c1ccc(NC(=O)COC(=O)C2CCCC2)cc1 (stereo not drawn),5.25%
21,CS(=O)(=O)n1nc(-c2ccco2)nc1N,-7.64%
22,CN(Cc1ccc(CNC[C@H]2O[C@@H](n3cnc4c(N)ncnc43)[C@H](O)[C@@H]2O)o1)S(C)(=O)=O,-3.7%

row,Structure (SMILES),inhibition
1,COc1cc(C(=O)OCc2cc(=O)n3ccsc3n2)ccc1OC(C)C,8.65%
2,Oc1c(Cl)cc(Cl)c(Cl)c1Cc1c(O)c(Cl)cc(Cl)c1Cl,60.5% (active)
3,COc1ccc(NC(=O)CN2C(=O)CSc3ccc(S(=O)(=O)N4CCC(C)CC4)cc32)cc1,3.75%
4,CCCN(C(=O)CSc1nnc(N)s1)c1c(N)n(Cc2ccccc2)c(=O)[nH]c1=O,2.18%
5,COc1ccc(CNC(=O)CNC(=O)c2sc3ccccc3c2Cl)cc1OC,18.2%
6,CN(C)C(=O)CCc1ccc2c3c([nH]c2c1)[C@]1(C)[C@@H](C(=O)N2CCOCC2)C[C@H](CC(=O)NCCc2ccccn2)C(=O)N1CC3,8.14%
7,O=C(NNS(=O)(=O)c1ccc([N+](=O)[O-])cc1)C1CCCCC1,34.2%
8,C=CC[C@H](CC(=O)OC(C)(C)C)C(=O)OC[C@H]1CCCN1C(=O)[C@H](CC=C)CC(=O)N(CCO)Cc1ccccc1,2.54%
9,Cc1ccc(CCNC(=O)c2ccc3nc4ccccc4c(=O)n3c2)cc1,-3.55%
10,O=C(Nc1cccc(Br)c1)c1ccc2snnc2c1,28.6%
11,O=C(CCS(=O)(=O)c1cccc2nonc12)NCCc1ccccc1Cl,40.5%
12,Oc1ccc2ccccc2c1N=Nc1nccs1,99.3% (active)
13,Cc1ccc(S(=O)(=O)Nc2ccc3c(c2)C(=O)N([C@H](C)CO)C[C@@H](C)[C@@H](CN(C)C(=O)Nc2cccc4ccccc24)O3)cc1,2.14%
14,O=C1NC(Cc2ccc(O)cc2)c2nc3ccc(Cl)cc3c(=O)n2-c2ccccc21 (stereo not drawn),6.78%
15,N#Cc1nc(-c2cccc3ccccc23)oc1N,71.4% (active)
16,O=[N+]([O-])c1ccc(N=Cc2c(O)ccc3ccccc23)cc1,26.6%
17,COC(=O)c1sccc1NC(=O)COc1ccc(Cl)cc1,19.5%
18,Nc1ccc2nc3c(=O)[nH]c(=S)[nH]c3nc2c1,93.8% (active)
19,C=CCC[C@H](Cc1ccc(F)cc1)C(=O)OC[C@@H](NC(=O)[C@@H](CC=C)CC(=O)N[C@H](CO)Cc1ccccc1)C(C)(C)C,-2.5%
20,Cc1nnc2n1N=C(c1ccccc1)CS2,-1.51%
21,CC[C@@]1(C(=O)OC)N[C@H](CN(C)C(C)=O)[C@@H]2C(=O)N(C)C(=O)[C@@H]21,1.97%
22,COc1ccc(CCC(=O)N2CCN(S(=O)(=O)c3ccc(OC)cc3)CC2)cc1,3.59%

row,Structure (SMILES),inhibition
1,COc1ccccc1N(CC(=O)Nc1ccc(C)cc1Cl)S(=O)(=O)c1cccs1,9.45%
2,O=C1N[C@H](Cc2ccccc2)C(=O)N[C@H]1Cc1cn(S(=O)(=O)c2ccccc2)c2ccccc12,24.8%
3,O=C(NCCC1=CCCCC1)c1ccc(-n2cncn2)cc1,2.77%
4,COc1cccc(CNC(=O)CN2C(=O)NC(Cc3ccccc3)(c3ccccc3)C2=O)c1 (stereo not drawn),40.8% (active)
5,O=C(Cc1ccccc1)NNS(=O)(=O)c1ccc([N+](=O)[O-])cc1,42%
6,COc1ccc(-c2cc(C(=O)N(C)Cc3ccccc3)c3ccccc3n2)cc1,1.22%
7,COc1cc(NC(=O)Nc2ccc(C)cc2)cc([N+](=O)[O-])c1,45.8% (active)
8,CCc1noc(C)c1C(=O)Nc1nc2ccc(OC)cc2s1,25.1%
9,CC(C)(C)NC(=O)CN(C(=O)c1ccc(Cl)nc1)c1cccc2ccccc12,9.37%
10,CN1C(=O)/C(=N/OC(=O)c2ccccc2Br)c2ccccc21,14%
11,CCCCN(C)CCNC(=O)C1CCCN(S(=O)(=O)c2cccc3nsnc23)C1 (stereo not drawn),26.9%
12,CCn1c(O)c(N=NC(=O)c2cccc(S(=O)(=O)N3CCCCC3)c2)c2ccccc21,11%
13,CC(C)n1cnc2c(NCc3ccccc3)cc(N[C@@H](CO)Cc3ccccc3)cc21,33.2%
14,O=C(Nc1ccccc1F)c1ccc(Cn2cc(Br)cn2)cc1,8.12%
15,Cc1cc(C(=O)Nc2nnc(C3CC3)s2)c(C)s1,7.15%
16,COC(=O)c1sccc1NC(=O)CSc1ccccc1NS(=O)(=O)c1cc(Cl)ccc1Cl,60.7% (active)
17,O=C(Oc1ccc(Br)cc1C(=S)N1CCOCC1)c1cccc([N+](=O)[O-])c1,18.1%
18,CC(C)=CCN1CCN(Cc2cc3ccccc3[nH]2)CC1CCO (stereo not drawn),7.38%
19,COc1cccc2cc(C(N)=O)/c(=N\NC(=O)c3ccccc3)oc12,5.27%
20,Cc1ccc(S(=O)(=O)N(CC(=O)N2CCc3ccccc3C2)c2cccc(Cl)c2)cc1,40%
21,O=C(CSc1nccn1-c1cccc(F)c1)NC1CCCC1,1.88%
22,Cc1c(/C=N/N2C(=O)C3C4C=CC(C4)C3C2=O)c2ccccc2n1C (stereo not drawn),1.17%

row,Structure (SMILES),inhibition
1,COc1ccc(S(=O)(=O)N2CCOCC2)cc1NC(=O)CSc1nnc(NC2CC2)s1,5.24%
2,O=C(CN1C(=O)/C(=C\c2ccc(C(F)(F)F)cc2)Sc2ccccc21)NCc1ccco1,38.3%
3,COc1cc(-c2nnc(NC(=O)C3=COCCO3)o2)cc(OC)c1OC,4.19%
4,CC(C)(C)c1cc[n+](-c2[nH]c(=O)sc2/C=N/N=C(\[O-])c2ccccc2)cc1,59.4% (active)
5,Cc1ccc(C(=O)OCC(=O)N2CCCCCC2)cc1S(=O)(=O)N1CCOCC1,24.3%
6,Cc1cc(C(=O)O)ccc1[N+](=O)[O-],1.62%
7,Cc1ccccc1-n1cc(CNC(=O)C2CCC(=O)N(C3CC3)C2)cn1 (stereo not drawn),15.2%
8,Cc1cccc(C)c1OC(=O)CSc1nnc(-c2ccccc2)o1,27.6%
9,COC(=O)N/N=C/c1ccc(/C=N/NC(=O)OC)cc1,48.6%
10,CCNC(=O)CSc1nc(-c2ccccc2)cs1,16.1%
11,COc1ccc(Cl)cc1NC(=O)COC(=O)c1ccc(Br)o1,5.94%
12,O=C(/C=C/c1ccc([N+](=O)[O-])o1)NNC(=O)c1ccc(F)cc1,57.8% (active)
13,Cc1ccc(C(=O)O/N=C(\N)c2ccccn2)cc1Cl,14.1%
14,O=C(c1ccncc1)c1ccc([N+](=O)[O-])cc1,163% (active)
15,COc1ccc(CCNC(=O)/C(C#N)=C2\N=C(NC(=O)c3cccs3)c3ccccc32)cc1,110% (active)
16,CC1CC(=NNC(=O)C2COc3ccccc3O2)CC(C)(C)C1 (stereo not drawn),5.91%
17,Cc1nn(-c2ccc([N+](=O)[O-])cc2)c(N)c1-c1ccccc1,62.8% (active)
18,Cc1ccc2occ(/C=N/NC(=O)c3ccccc3C)c(=O)c2c1,11.9%
19,N/C(=N\OC(=O)CCc1ccccc1)c1ccc(Cl)cc1,18.5%
20,COc1ccc(CCOC2OC(CO)C(OC(=O)/C=C/c3ccc(O)c(OC)c3)C(O[C@H]3O[C@@H](C)[C@H](O)[C@@H](O)[C@H]3O)C2O)cc1O (stereo partly drawn),3.08%
21,CC(=O)c1ccc(NC(=O)Nc2ccc([N+](=O)[O-])cc2C)cc1,26%
22,CC(=O)Oc1ccc2c(c1)C(=O)c1ccccc1C2=O,30.9% (active)

# — PubChem BioAssay AID485270 (The Scripps Research Institute Molecular Screening Center, 2010)
